# Compound activity from PubChem.
# Shown is part of a subset that was picked to be rich in hits.
# ERK AVP block: qHTS Assay for Inhibitors of the ERK Signaling Pathway using a Homogeneous Screening Assay | HEK293-V1b, vasopressin-stimulated pERK AlphaScreen | Potency, µM (top dose mostly 57.5 µM), for inactives: at the highest dose activity, negative = inhibition, hits mostly inhibitors | 0.99% of 72,000 active; also: potency is read from the fitted curve at half-maximal effect; % is scaled to controls: 0 for no effect and ±100 for the full control effect; nearly all actives have a fitted effect of over 55% in size
#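 HEK293 cells stably expressing V1b receptor, preincubated 30 min at 37 °C with compound, then stimulated 5 min with 25 nM vasopressin. Phospho-ERK by AlphaScreen SureFire after 5 h RT; normalized to DMSO and vasopressin; AC50 by Hill fit.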
# CRE-bla Fsk: Cell signaling CRE-BLA (Fsk stim). CHO CRE-bla reporter (cAMP response element driving beta-lactamase), forskolin EC10, beta-lactamase ratio. Potency, µM (highest dose often 38.2 µM), inactives show at the highest dose activity change, negative = inhibition, most hits filed as activators. 2.5% of 71,000 active. AID 662, 2007; active = well fitted activation curve with a large enough effect in the signal ratio, with a control signal flat, not every such curve was filed as active; inconclusive = small, poorly fitted or top-dose-only effect, or effect the other way, or a change in a side signal; the % refers to the signal ratio; also: potency is read from the fitted curve at half-maximal effect; % of control where 0% means no effect
#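 CHO CRE-bla cells, overnight plating in Opti-MEM with 0.5% dialyzed FBS; cpd titration + EC10 NKH 477, 3 h 37 °C; CCF4 2 h RT; ex 405/em 460 vs 530 ratio → %Activity, AC50.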
# HBB splice mod: qHTS Assay for Modulators of Hemoglobin Beta Chain Splicing | HBB splicing reporter cell assay, activation; EGFP reporter with mutant IVS2-654 intron; response scale: normalised to 500 nM splice-correcting PNA | Potency, µM (titrated, usually from 46.1 µM), for the others: top-dose activation, usual class: activators | 0.06% of 65,000 active; also: potency is read from the fitted curve at half-maximal effect; 0% is about no effect
#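 Compounds were applied for 2 days to HeLa EGFP-654 cells, 500/well in Optimem with 2% FCS. The reporter's EGFP is disrupted by mis-splicing of beta-globin intron IVS2-654. Readout: summed well GFP fluorescence from 488 nm laser scanning; reference was 500 nM antisense […] 654 PNA.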
# IkB signaling: IkB Signaling | AID 445, 2006 | 0.04% of 110,000 active | ABC-DLBCL IkBa-CBG/CBR dual luciferase ratio, 4 h; response scale: scaled: untreated 0%, proteasome inhibitor 100% | Potency, µM (top dose mostly 57.1 µM), without a hit: top-dose IkBa stabilization activation; active = well fitted curve in the direction sought with a large enough effect in the signal ratio, not every such curve was filed as active; inconclusive = small, poorly fitted or top-dose-only effect, or a change in a side signal; the % refers to the signal ratio;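 also: potency is read from the fitted curve at half-maximal effect; the direction sought is a rising ratio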
#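 Luminescence ratio of IκBα-fused green versus native red beetle luciferase in OCI-Ly3 cells, 4 h post-doxycycline with compound; red signal alone, scaled from basal (0%) to zero light (-100%), flagged nonspecific or cytotoxic effects.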
# Epigenetic mod: qHTS Assay for Epigenetic Modulators; mouse C127i GFP locus derepression, cytometry, 30 h; 0.09% of 68,000 active; Potency, µM (series often up to 46.1 µM), for inactives: at the highest dose GFP derepression (activation); also: % of control where 0% means no effect
#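 Derepression screen: silenced CMV-GFP reporter in murine C127i cells, 30 h compound incubation at 37 C, washed cells imaged by laser-scanning cytometer to enumerate GFP-expressing objects of 20 to 120 um.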
# Starred values were filed as active, the others as inactive; ? = inconclusive; nt = no result shown; [ ] = remark or other dose. Unless noted, calls follow the shape of the dose curve; as a rule, active = well fitted curve in the direction sought with a large enough effect; inconclusive = small, poorly fitted or top-dose-only effect, or another doubt; inactive = no such curve, though single readings can be large; an effect the other way counts as inactive or inconclusive.
SMILES,ERK AVP block,CRE-bla Fsk,HBB splice mod,IkB signaling,Epigenetic mod
CCn1nc(NC(=O)c2cccnc2)c2cc3cccc(C)c3nc21,4%,-1%,-1%,-2%,0%
COc1ccc(-c2cc(CCCC(=O)NCc3ccccn3)no2)cc1,-12%,-1%,-1%,-1%,nt
COc1ccc(-c2nnc(SCC(=O)Nc3ncc(C)s3)n2-c2ccccc2)cc1OC,-30%,5µM*,0%[57.5 µM],2%,2%
CCOC(=O)Nc1sc2c(c1C(=O)OCC)CCC2,11%,16%,nt,-1%,-4%
Cc1c2cnn(CC(=O)N3CCN(c4ccccc4)CC3)c(=O)c2c(C)n1Cc1ccccc1Cl,nt,nt,nt,0%,nt
O=C(c1ccccc1)c1nc[nH]c1C(=O)Nc1ccccc1,-24%,10µM*,-1%,?,4%
c1ccc(-c2nc3nonc3nc2-c2ccccc2)cc1,13µM*,?,3%[1.84 µM],6%,0%
CN(C)C(=O)c1ccc(-c2nc(NCc3ccccc3)c3ccccc3n2)cc1,-21%,2µM*,0%,-1%[11.4 µM],2%[9.22 µM]
O=C(NC1CCCCC1)NC1CCCCC1,-6%,nt,nt,nt,nt
CCN(CC)c1ccc2cc(-c3nc4ccccc4[nH]3)c(=O)oc2c1,26%,?,0.79µM*,0%,0.16µM*
CCn1c(SCC(=O)c2c[nH]c3ccccc23)nnc1-c1cccs1,-24%,-1%,?,4%,20µM*
NC(=S)NCCC[C@@H](N)C(=O)O,35%,-1%,-1%,2%,0%
COc1ccc(NC(=O)C2CCN(c3nc4ccccc4[nH]3)CC2)cc1OC,nt,nt,nt,-1%,nt
COc1ccc(CNc2nc3nc(C)c(Cl)c(C)n3n2)cc1OC,-8%,13µM*,-1%[57.5 µM],0%,0%
Cc1c(CN(C)C)c2c(n1C)C(=O)c1ccc(Br)cc1-2,?,3.2µM*,0%,1%,-1%
N#Cc1cc2c(=O)n3ccccc3nc2n(Cc2cccnc2)c1=O,-21%,1µM*,0%[0.369 µM],1%,-3%
CN(C)c1ncc2nc(-c3ccccc3)c(=O)n(C[C@H]3CCCO3)c2n1,-8%,4µM*,0%,-4%[11.4 µM],5%[9.22 µM]
Cc1ccc2c(c1)[nH]c1c(N3CCN(Cc4ccccc4)CC3)ncnc12,16µM*,?,0%[0.369 µM],?,4%
CNc1nc2sc3c(c2c(=O)n1C)CC(C)(C)SC3,-3%,13µM*,4%,-2%,5%
COc1cc(NC(=O)Cn2c(=O)n(Cc3ccccc3Cl)c(=O)c3cc(OC)c(OC)cc32)cc(OC)c1,nt,nt,nt,-1%,nt
CCOc1cc(C2NC(=O)NC(C)=C2C(=O)OC(C)CC)cc(Br)c1O (configuration not stated),-18%,10µM*,2%,-1%,5%
Cc1cc(N2CCCCCC2)nc(-c2ccccc2O)n1,117%,15%,7%[0.369 µM],1%,0%
CCC(=O)N1CCc2cc(OC)c(OC)cc2C1COc1ccc(C(=O)OC)cc1 (configuration not stated),?,4µM*,-5%[0.369 µM],?,9%
CCOC(=O)c1c(C)nc2sccn12,?,13µM*,-1%,-5%,0%
COC(=O)c1sccc1NC(=O)c1ccc2c(c1)OCO2,-2%,?,0%,-4%,-2%
SMILES,ERK AVP block,CRE-bla Fsk,HBB splice mod,IkB signaling,Epigenetic mod
CCCn1c(C)nc2c(N3CCC(N4CCN(C)CC4)CC3)nc(C)nc21,-2%,7%,0%,nt,nt
COc1ccc(OCc2nnc3n2N=C(c2ccc(C)cc2)CS3)cc1,-24%,?,0%,?,-2%
Cc1cccc(C(c2sc3nc(-c4ccco4)nn3c2O)N2CCN(c3ccccc3)CC2)c1 (configuration not stated),nt,nt,nt,3%,nt
COc1cccc(-c2nccc(NCc3ccccc3OC)n2)c1,?,16%,-1%,-1%[11.4 µM],-2%[9.22 µM]
COC(=O)c1ccc(OCC2c3cc(OC)c(OC)cc3CCN2C(=O)c2ccc(OC)cc2)cc1 (configuration not stated),nt,nt,nt,0%,nt
O=C(Nc1nc2ccccc2s1)C1CCCN1S(=O)(=O)c1ccc(Cl)cc1 (configuration not stated),20µM*,?,-1%,?,2%
c1ccc2c(c1)nc(Nc1ccc3c(c1)OCO3)c1nnnn12,-24%,?,3%,?,0%
CC(=O)OC[C@@H]1O[C@@H](Oc2cc(OC(C)=O)c3c(=O)cc(-c4ccc(OC(C)=O)c(OC(C)=O)c4)oc3c2)[C@H](OC(C)=O)[C@H](OC(C)=O)[C@@H]1OC(C)=O,nt,18%,nt,9%[11.4 µM],0%[9.22 µM]
Cc1noc(C)c1CSc1nc2ccccc2c(=O)n1-c1ccccc1,?,10µM*,1%,?,-2%
CCNc1ccc(-c2nc(-c3ccncc3)no2)cc1[N+](=O)[O-],nt,nt,nt,0%,nt
CCOC(=O)c1nn(-c2ccccc2)c(=O)c(C#N)c1C,16%,14%,nt,0%,-4%
CO[C@H]1COC(=O)C/C=C\[C@@H](C)COC(=O)[C@@H](OCc2ccccc2)/C=C\[C@@H]1C,9%[11.5 µM],nt,3%[9.22 µM],nt,nt
O=C(O)[C@@H]1[C@H](C(=O)O)[C@H]2C(=O)C=C[C@H]1N2Cc1ccccc1,4%[11.5 µM],?,0%[9.22 µM],4µM*,-3%[9.22 µM]
CCCN(C(=O)Cn1nc(Cc2ccncc2)c2ccccc2c1=O)c1ccccc1C,nt,nt,nt,1%,nt
Cc1cc(C)c(NC(=O)CSc2ccnc(=O)[nH]2)c(C)c1,nt,nt,nt,0%,nt
COc1ccc(-c2nc3cnc(N(C)C)nc3n(CCC#N)c2=O)cc1,-14%,0.4µM*,0%,-2%[11.4 µM],-2%[9.22 µM]
CC(C)(C)OC(=O)N1CCC(c2c(C(=O)NCCN3CCC(Cc4ccccc4)CC3)cnn2-c2ccccc2)CC1,nt,nt,nt,-7%,nt
NC([N-]/N=C/c1ccccn1)=[S]=[Fe].O=S(=O)(O)O,-10%[11.5 µM],13%[7.6 µM],0%[9.22 µM],1%[11.4 µM],0%[9.22 µM]
COc1cc(C(c2sc3nc(C)nn3c2O)N2CCN(c3ccccc3)CC2)cc(OC)c1OC (configuration not stated),nt,2µM*,-1%,?,nt
CN(C)c1ncc2ncc(=O)n(Cc3cccs3)c2n1,-30%,7.9µM*,1%,3%[11.4 µM],3%[9.22 µM]
Cc1cccc2cc(CN(CC3CCCO3)C(=O)c3cccnc3)c3nnnn3c12 (configuration not stated),0%,4µM*,nt,-2%,0%
COc1cc2cc(C(c3nnnn3C3CCCC3)N(C)C3CCCCC3)c(=O)[nH]c2cc1OC (configuration not stated),-3%,13µM*,nt,0%,-2%
COc1ccccc1Nc1nc(N)nc(-c2cc3ccccc3o2)n1,-4%,-4%,-1%,0%,3%
COc1ccc(/C=C/c2cc(O)cc(O[C@H]3OC(CO)C(O)C(O)C3O)c2)cc1 (some centres not stated),2%,nt,nt,nt,nt
COc1ccccc1N1CCN(c2nc(C)nc3c2oc2ccccc23)CC1,?,1.6µM*,-4%[0.369 µM],?,15%
CC(=O)N1CCc2cc(S(=O)(=O)NC(CC(C)C)C(=O)NCc3ccccc3Cl)ccc21 (configuration not stated),nt,nt,nt,1%,nt
COCCn1c(SCC(=O)N2CCCCC2)nc2ccccc2c1=O,2%,8%,0%,2%,1%
